Source: PubChem BioAssay (Tox21)
“And” between values parts separate entries of the source, which are not always exact repeats. Equal values may be shown once. Results filed as inconclusive are left out. Entries that show only a call come without a potency. A structure can be active in one record and inactive in another. The source made the active and inactive calls. Unless noted, calls follow the shape of the dose curve; as a rule, active = well fitted curve in the direction sought with a large enough effect in the repeat runs; inconclusive = weak or mixed curves; inactive = no such curve, though single readings can be large; an effect the other way counts as inactive or inconclusive.

Experiments:
[1] = qHTS assay to identify small molecule agonists of the hypoxia (HIF-1) signaling pathway - cell viability counter screen (AID 1224844; calls by dose curve; also: nearly all actives have a fitted effect of over 50% in size; also: potency is read from the fitted curve at half-maximal effect)
Procedure, shortened: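 HRE-bla ME-180 cells in medium with 0.5% dialyzed FBS were preincubated 5 hrs at 37C, exposed to compounds for 17 hrs, then viability was read as CellTiter-Glo luminescence after 30 min at room temperature, in the reporter wells.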

[2] = qHTS assay to identify small molecule agonists of H2AX (AID 1224845; active = well fitted activation curve with a large enough effect in the signal ratio in the repeat runs, not every such curve was filed as active; the % refers to the signal ratio)
Procedure, shortened: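 Wild-type CHO-K1 cells, plated overnight, exposed 3hr at 37C to 15 concentrations (0.76% DMSO final). Lysed, then HTRF anti-pH2AX (S139) cryptate and anti-H2AX-d2 antibodies, 24 hr room temperature; 665/620 nm emission read.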

[3] = qHTS assay to identify small molecule agonists of the hypoxia (HIF-1) signaling pathway (AID 1224846; active = well fitted activation curve with a large enough effect in the signal ratio in the repeat runs, not every such curve was filed as active; the % refers to the signal ratio)
Procedure, shortened: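 HRE-bla ME-180 cells (beta-lactamase reporter under hypoxia response element) were plated at 2,000 cells/well in medium with 0.5% dialyzed FBS, rested 5 hrs, then given compounds in DMSO for 17 hrs at 37C, 5% CO2. Reporter induction was read with CCF4-AM FRET substrate.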

[4] = qHTS assay to identify small molecule agonists of H2AX - cell viability counter screen (AID 1224847; calls by dose curve; also: nearly all actives have a fitted effect of over 30% in size; also: potency is read from the fitted curve at half-maximal effect)
Procedure, shortened: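 For this counter screen, overnight-attached CHO-K1 cells received test compounds (15 concentrations, 0.76% DMSO final); 3 hr later at 37C, CellTiter-Glo reagent was added and luminescence recorded after 30 min at room temperature.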

[5] = qHTS assay to identify small molecule antagonists of the estrogen related receptor (ERR) signaling pathway from Tox21 library (AID 1224848); also: nearly all actives have a fitted effect of over 50% in size; also: potency is read from the fitted curve at half-maximal effect
Procedure, shortened: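 Luminescent reporter read-out (ONE-Glo) from NTP's ERR cell line after 18 h treatment at 37 C with DMSO-dissolved Tox21 compounds; cells pre-plated 6 h beforehand at 2,000 per well.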

[6] = qHTS assay to identify small molecule agonists of the estrogen related receptor (ERR) signaling pathway from Tox21 library (AID 1224849; calls by dose curve; also: nearly all actives have a fitted effect of over 15% in size); conditions: ERR reporter cell line, ONE-Glo luciferase, 18 h; at 92.4 µM (top of the series) unless noted
Procedure, shortened: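 ERR reporter cell line (NTP) seeded, rested 6 h at 37 C/5% CO2, then pinned with Tox21 compounds in DMSO. After 18 h at 37 C, ONE-Glo luciferase luminescence was read following 30 min at room temperature.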

[7] = qHTS RealTime-Glo MT Cell Viability Assay in HepG2 cells - 24 hour (AID 1224867); also: nearly all actives have a fitted effect of over 50% in size
Procedure, shortened: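 Viability was tracked continuously by NanoLuc luminescence from prosubstrate reduced by living HepG2 cells, at successive time points over 40 h of compound exposure. Cells with reagent were preincubated 5 h at 37 °C before compound addition.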

[8] = qHTS RealTime-Glo MT Cell Viability Assay in HEK293 cells - 32 hour (AID 1224868); also: nearly all actives have a fitted effect of over 50% in size; also: potency is read from the fitted curve at half-maximal effect
Procedure, shortened: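 Viability tracked continuously by luminescence as live cells reduce a prosubstrate for NanoLuc; HEK293 cells preincubated 5 h, compound-treated at 37 C, and read at 0, 8, 16, 24, 32 and 40 h.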

[9] = A CellTox Green Cytotoxicity Assay to monitor cytotoxicity in HEK293 cells - 0 hour (AID 1224869); also: nearly all actives have a fitted effect of over 50% in size
Procedure, shortened: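 HEK293 cells premixed with CellTox Green dye were seeded at 600 cells/well and left 5 h at 37 C/5% CO2 before pin transfer of 23 nL compound in DMSO. Fluorescence from dye bound to dead-cell DNA was read during 40 h treatment.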

[10] = target: Thyrotropin receptor (Homo sapiens) (UniProt P16473); experiment: qHTS assay to identify small molecule agonists of the thyroid stimulating hormone receptor (TSHR) signaling pathway (AID 1224843; calls by dose curve; also: nearly all actives have a fitted effect of over 45% in size)
Chain of Thyrotropin receptor (Homo sapiens) (P16473 whole entry, looked up): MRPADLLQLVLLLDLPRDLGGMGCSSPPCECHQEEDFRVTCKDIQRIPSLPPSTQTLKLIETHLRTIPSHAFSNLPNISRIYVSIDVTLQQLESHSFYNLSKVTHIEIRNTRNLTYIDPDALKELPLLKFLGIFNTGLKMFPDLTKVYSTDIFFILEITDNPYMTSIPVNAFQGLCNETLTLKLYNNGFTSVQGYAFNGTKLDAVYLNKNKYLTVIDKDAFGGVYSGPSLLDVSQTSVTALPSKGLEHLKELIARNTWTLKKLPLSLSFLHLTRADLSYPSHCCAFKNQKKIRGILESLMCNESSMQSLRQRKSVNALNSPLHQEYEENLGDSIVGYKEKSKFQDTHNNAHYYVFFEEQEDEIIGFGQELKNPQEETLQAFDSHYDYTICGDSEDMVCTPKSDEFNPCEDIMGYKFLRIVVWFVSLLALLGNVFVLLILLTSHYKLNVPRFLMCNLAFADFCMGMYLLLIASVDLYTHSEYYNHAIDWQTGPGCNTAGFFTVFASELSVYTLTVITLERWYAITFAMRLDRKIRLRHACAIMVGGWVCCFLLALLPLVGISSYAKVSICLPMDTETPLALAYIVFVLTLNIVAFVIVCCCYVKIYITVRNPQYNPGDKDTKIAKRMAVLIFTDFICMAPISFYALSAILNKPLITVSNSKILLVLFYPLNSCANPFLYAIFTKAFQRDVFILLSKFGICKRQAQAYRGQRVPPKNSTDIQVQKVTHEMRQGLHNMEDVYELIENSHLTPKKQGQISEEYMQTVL
Procedure, shortened: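 Steps: seed 800 TSHR-HEK293 cells per well; add test compound and hold 30 min at ambient temperature; dispense cAMP-d2 then anti-cAMP cryptate; incubate 1 h at ambient; measure fluorescence intensity.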

SMILES | Potency [1] | Potency [2] | outcome [3] | Potency [4] | Potency [5] | activity change, positive = activation [6] | Potency [7] | Potency [8] | Potency [9] | Potency [10]
COCC(C)N(C(=O)CCl)c1c(C)csc1C (stereo not given) | inactive | inactive | inactive | inactive | 27.3 µM (active) | -54.8% (inactive) | inactive | inactive | inactive | –
CCn1cc[n+](C)c1 | inactive | inactive | inactive | inactive and 102 µM (active) | – | – | inactive | inactive and 1.75 µM (active) | inactive | –
CC1(C)[C@H](C=C(Cl)Cl)[C@@H]1C(=O)O[C@@H](C#N)c1cccc(Oc2ccccc2)c1 | inactive | inactive | inactive | inactive | – | – | inactive | inactive | inactive | –
CCOP(=S)(OCC)SCSCC | inactive | inactive | inactive | inactive | – | – | inactive | inactive | inactive | –
O=C(C(Cl)(Cl)Cl)C(Cl)(Cl)Cl | inactive | inactive | inactive | inactive | – | – | inactive | inactive | inactive | –
O=S(=O)(O)C(F)(F)C(F)(F)C(F)(F)C(F)(F)F | inactive | inactive | inactive | – | – | – | inactive | – | inactive | –
c1ccc(C2CC2)c(OCC2=NCCN2)c1 | inactive | inactive | inactive | inactive | inactive | 4.99% [at 42.5 µM] (inactive) | inactive | inactive | inactive | –
CN(N=O)c1ccc([N+](=O)[O-])cc1 | inactive | inactive | inactive | inactive | – | – | inactive | inactive | inactive | –
O=C(O)C1(c2ccc3c(c2)OC[C@H](Cc2ccc(-c4ccccc4)cc2)[C@H]3O)CCCC1 | 17.4 µM (active) | inactive | – | 101 µM (active) | 61.1 µM (active) | -42.3% (inactive) | inactive | – | inactive | –
CC(O)(CS(=O)(=O)c1ccc(F)cc1)C(=O)Nc1ccc(C#N)c(C(F)(F)F)c1 (stereo not given) | inactive | inactive | inactive | 41.6 µM (active) | – | -29.9% [at 42.5 µM] (inactive) | – | – | inactive | –
CCOc1ccc(C(C)(C)COCc2cccc(Oc3ccccc3)c2)cc1 | inactive | inactive | inactive | inactive | – | – | inactive | inactive | inactive | –
O=C1c2ccccc2C(=O)C1C(=O)C(c1ccccc1)c1ccccc1 | – | – | – | inactive | – | -7.49% [at 42.5 µM] (inactive) | inactive | inactive | inactive | inactive
O=C1C(Cl)C(CCl)CN1c1cccc(C(F)(F)F)c1 (stereo not given) | inactive | inactive | inactive | – | – | -29.4% (inactive) | inactive | 24.5 µM (active) | inactive | –
CCOP(=S)(Oc1ccc([N+](=O)[O-])cc1)c1ccccc1 (stereo not given) | inactive | inactive | inactive | – | inactive | 24.4% (active) | inactive | inactive | inactive | –
COc1cc(Cl)c(OC)cc1Cl | inactive | inactive | inactive | inactive | inactive | 0.702% (inactive) | inactive | inactive | inactive | –
CCOC(=O)COc1cc(-c2nn(C)c(OC(F)F)c2Cl)c(F)cc1Cl | inactive | inactive | inactive | inactive | inactive | 3.17% (inactive) | inactive | inactive | inactive | –
CCOP(=O)(OCC)O/C(=C/Cl)c1ccc(Cl)cc1Cl | inactive | inactive | inactive | – | 6.86 µM (active) | -61.6% (inactive) | inactive | 21.9 µM (active) | inactive | –
COc1c(C(C)(C)C)cc([N+](=O)[O-])c(C)c1[N+](=O)[O-] | inactive | inactive | inactive | inactive | – | – | inactive | inactive | inactive | –
COc1ccc(-c2ccccc2)cc1NNC(=O)OC(C)C | inactive | inactive | inactive | – | 31.9 µM (active) | -62.9% (inactive) | – | 51 µM (active) | inactive | –
O=[N+]([O-])c1ccc(F)c([N+](=O)[O-])c1 | 12.4 µM (active) | inactive | – | 57.2 µM (active) | 43.7 µM (active) | -38.2% (inactive) | inactive | – | inactive | –
OCCCBr | inactive | inactive | inactive | inactive | inactive | -6.8% (inactive) | inactive | inactive | inactive | –
